Measured values from PubChem BioAssay (NCI).
The panel holds about 83,000 compounds, 20% with a hit somewhere; the sample as a whole holds those more often.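 A percent growth of 40 corresponds to 60% growth inhibition; 0 means no net growth; -100 means all cells died. Active threshold: below 10.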 Values without a mark were called inactive. Calls of active or inactive are those of the source.

Tests used:
Assay in all cases: NCI-60 one-dose screen, 48 h (100 = growth as untreated, 0 = no growth, -100 = all killed)
Conditions in all cases: 10 µM unless noted
DU-145 prostate = test system: DU-145 prostate
K-562 leukemia = test system: K-562 leukemia
MALME-3M melanoma = test system: MALME-3M melanoma
MDA-MB-231 breast = test system: MDA-MB-231 breast
RXF 393 renal = test system: RXF 393 renal
SF-268 CNS = test system: SF-268 CNS
SF-295 CNS = test system: SF-295 CNS
UACC-257 melanoma = test system: UACC-257 melanoma
M14 melanoma = test system: M14 melanoma
SF-539 CNS = test system: SF-539 CNS

Compound	growth (DU-145 prostate)	growth (K-562 leukemia)	growth (MALME-3M melanoma)	growth (MDA-MB-231 breast)	growth (RXF 393 renal)	growth (SF-268 CNS)	growth (SF-295 CNS)	growth (UACC-257 melanoma)	growth (M14 melanoma)	growth (SF-539 CNS)
COc1ccc(/C=C/C(=O)/C=C/c2cc3ccccc3[nH]c2=O)cc1	81.2%	4.13% (active)	32.6%	64.5%	30.6%	47.8%	104%	74.8%	72.9%	
COC(=O)c1c[n+]([O-])ccc1OC	114%	71.1%	92.1%	99.4%	108%	116%	88.1%		104%	122%
CSc1nc(N)n2nccc2n1	117%	96.6%	95.3%	100%	112%	118%	95.7%		101%	
O=C(O)COc1ccc([N+](=O)[O-])cc1Cl	118%	99.5%	107%	115%	108%	109%		91.6%	107%	98%
COC(=O)c1cc(=O)nc(N/N=C/c2ccccc2O)s1	111%	78.8%	82.5%	83.8%	99.7%	88.1%	81.4%		95.2%	106%
CCCCCCCCCCCCCCCCCCOP(=O)(O)O	116%	110%	112%	96.6%	114%	109%		113%	99.4%	104%
CCN(CC)C(=O)C1(C)CCCC2(C)c3cc(OC(C)=O)ccc3CCC12 (stereo not given)	99.9%	58.6%	86.4%	103%	92%	86.5%	85.1%		112%	89.2%
Cc1ccc(C(=O)C(Br)C(Br)c2ccccc2)cc1 (stereo not given)	85.9%	50.9%	88.3%	99.9%	79.3%	95.7%	97.9%		101%	100%
CC(=O)Oc1cc2ccccc2cc1C(C)C	126%	117%	111%	117%	102%	111%	96.8%		106%	95%
CN(CCC#N)c1ccc(/C=C(\C#N)c2cccc(C(F)(F)F)c2)cc1	82.5%	21%	58.2%	58.8%	71.7%	81.7%	95.8%		55.9%	68%
CN1NC(c2ccccc2)NN(C)C1=O	122%	89.3%	84.8%	108%	107%	102%	83.5%		108%	106%
COC(=O)[C@H](Cc1cn(C)cn1)NC(=O)[C@H](CC(=O)OCc1ccccc1)NC(=O)Nc1cc(C(F)(F)F)cc(C(F)(F)F)c1	-94.5% [100 µM] (active)	-60.2% [100 µM] (active)	-94.4% [100 µM] (active)	-93% [100 µM] (active)	-81.8% [100 µM] (active)	-91.4% [100 µM] (active)		-94.9% [100 µM] (active)	-93.6% [100 µM] (active)	-94.6% [100 µM] (active)
COc1cc(OC)c(/C=C/c2ccc3ccccc3[n+]2C)c(OC)c1	22.3%	9.98% (active)	3.03% (active)	28.2%	34.5%	18%	-32.7% (active)		15.9%	-23.7% (active)
CCC(C)(CC)c1ccc(O)c(C)c1	114%	114%	99.8%	106%	108%	109%	105%		99.7%	100%
C=C[C@]1(C)C=C2C(=O)[C@@]3(O)OC[C@@]4(CCCC(C)(C)C43O)C2(O)C(O)C1 (stereo not given in full)	60.2%	17.1%	5.18% (active)	98.3%	21.4%	83.8%	113%		9.03% (active)	66.2%
CC(O)CCC(C)[N+](=O)[O-] (stereo not given)	111%	99.9%	106%	110%	119%	104%		102%		99%
CCCCN(CCCC)c1ccc(C(=O)O)cc1	101%	107%	74%	120%	105%	101%	97.7%		103%	109%
CCOC(=O)C(C)C(C)(O)c1ccccc1 (stereo not given)	110%	100%	84.2%	103%	103%	98.6%	103%		96.3%	105%
O=C(/C=C/c1ccc(Cl)cc1)c1ccc(Cl)cc1	101%	73.9%	91.8%	118%	96%	98.3%		103%	100%	104%
CCCCCCCCC(=O)Nc1ccc(O)cc1	103%	91.2%	87.7%	92.1%	101%	92%	101%		107%	88.9%
COC(=O)[C@H](Cc1cn(C)cn1)NC(=O)[C@H](Cc1c[nH]c2ccccc12)NC(=O)Nc1cc(C(F)(F)F)cc(C(F)(F)F)c1	-88.1% [100 µM] (active)	-59.3% [100 µM] (active)	-70.2% [100 µM] (active)	-92.4% [100 µM] (active)	-81.2% [100 µM] (active)	-79.9% [100 µM] (active)		-67.6% [100 µM] (active)		-69.1% [100 µM] (active)
O=C1C(Cl)=C(Nc2ccc(Nc3ccccc3)c(NC3=C(Cl)C(=O)c4ccccc4C3=O)c2)C(=O)c2ccccc21	104%	41.4%	39.4%	58.5%	74.3%	72.7%		79.8%	118%	42.5%
CC(=O)C(CO)C(=O)Nc1ccccc1 (stereo not given)	112%	102%	109%	102%		107%	107%	85.7%	99.5%	95.4%
CCOC(=O)C1CCCN1C(=O)C1(NC(C)=O)CCCC1 (stereo not given)	103%	110%	96.7%	121%	110%		104%	102%	95.2%	95.8%
O=c1[nH]c(=S)[nH]c(O)c1/C=C1\C=Nc2ccccc21	108%	99.4%	99.5%	64.5%		70%	43%	80.5%	92.3%	94.2%
COc1cc(/C(=C2/O[C@@H]([C@H]3COC(C)(C)O3)[C@H]3OC(C)(C)O[C@@H]23)c2ccc3c(c2)OCO3)cc(OC)c1OC	60.2%	40.8%	29.1%	21.9%		72%	76.1%	58.8%	93.7%	25.2%
C[C@]12CC[C@H]3[C@@H](CC[C@H]4C[C@@H](O)CC[C@@]43C)[C@@H]1CC(=O)C2	107%	94.1%	163%	112%	118%	97.9%		104%	108%	92.7%
COc1ccc(C(=O)c2no[n+]([O-])c2C(=O)c2ccc(OC)cc2)cc1	81.1%	-100% (active)	-69.5% (active)	57.4%		-38.5% (active)	92.8%	13.4%		89.3%
N=C(N)N=Nc1ccc(NN=C(N)N)cc1	95.4%	96.2%	138%	86.2%	81.6%		101%	94%	78.6%	
CC#Cc1nc(Nc2cc(C)[nH]n2)c2ccccc2n1	-4.22% [100 µM] (active)	9.48% [100 µM] (active)	-45.3% [100 µM] (active)	-34.5% [100 µM] (active)	-51% [100 µM] (active)	-72.5% [100 µM] (active)		-19.9% [100 µM] (active)	-27.3% [100 µM] (active)	1.15% [100 µM] (active)
